Compounds without any hit were thinned out: in the full panel of roughly 83,000, 20% have a hit.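 Treatment: one concentration, 48 hours, 96-well format. Scoring: percent growth, with anything below 10 considered active.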 A number with no mark means an inactive call. The source made the active and inactive calls.
Assays:
Experiment in all cases: NCI-60 one-dose screen, 48 h (100 = growth as untreated, 0 = no growth, -100 = all killed)
Conditions in all cases: 10 µM unless noted
[1] = system: NCI-H23 lung
[2] = system: NCI-H226 lung
[3] = system: NCI-H322M lung
[4] = system: HOP-62 NSCLC
[5] = system: NCI-H460 lung
[6] = system: HOP-92 NSCLC
[7] = system: NCI-H522 lung
[8] = system: A549/ATCC NSCLC
[9] = system: 786-0 renal
[10] = system: COLO 205 colon

SMILES | growth [1] | growth [2] | growth [3] | growth [4] | growth [5] | growth [6] | growth [7] | growth [8] | growth [9] | growth [10]
CCCCCCCC12Cc3ccccc3C1=Nc1c(c3ccccc3n1C)C2=O (stereo not given) | 84.8% | 77.8% | 88.4% | 84% | 92.7% | 93.4% | 48.1% | 75.5% | 105% | 112%
O=[N+]([O-])c1cc(Br)cc2c1[nH]c1ccc(Br)cc12 | 58% | 53.9% | 58% | 39.2% | 73.5% | 44.2% | 63.5% | 52.3% | 44.3% | 52.1%
CN(C)C[C@@H]1CCn2cc(c3ccccc32)C2=C(C(=O)NC2=O)c2cn(c3ccccc23)CCO1 | -15.7% (active) | -12.5% (active) | 32.2% | -67.9% (active) | -70.6% (active) | 46.1% | -23.1% (active) | -12.4% (active) | -69.9% (active) | -53.8% (active)
COC1CCC(N2C(=O)CNc3ncc(-c4ccc(C(C)(C)O)nc4)nc32)CC1 (stereo not given) | 15.8% | 8.08% (active) | -5.65% (active) | 5.54% (active) | 12.4% | -12% (active) | -10.3% (active) | 2.75% (active) | 6.56% (active) | -7.31% (active)
CCN(CC)CCNc1ccc(N=Nc2cnc3ccccc3c2)c2ccccc12 | -92.6% (active) | -73.6% (active) | 10.8% | -84.6% (active) | -78.8% (active) | -82.4% (active) | -87.2% (active) | -97.9% (active) | -87.9% (active) | -82.2% (active)
C=CCN1C(=O)c2cccc3c(-c4ccc5c(c4)ncn5C4CCCCC4)ccc(c23)C1=O | 50.5% | 44.8% | 93.9% | 67.1% | 58.2% | 32.4% | 52% | 58.3% | 58.8% | 47%
CSc1nc2ncncc2[nH]1 | 101% | 92.5% | 102% | 82.5% | 110% | 153% | 101% | 103% | 93.9% | 120%
C/C(=C(/c1ccc(Cl)cc1)c1ccc(OCCN2CCCC2)cc1)c1ccccc1 | 71.2% | 83.3% | 82.5% | 90% | 41.5% | 84.2% | 58.9% | 66.7% | 75.2% | 24.3%
Clc1ccc(Nc2nccc(Nc3ccc4[nH]ncc4c3)n2)cc1 | 45.7% | 28.2% | 74.8% | 65.5% | 41% | -0.955% (active) | 20.8% | 50.2% | 57.4% | 42.2%
Cc1ccccc1N1C(c2ccccc2)=NNC12C=CC(=O)C=C2Cl (stereo not given) | 98.1% | 115% | 95.4% | 98.3% | 115% | 114% | 95.2% | 75.5% | 106% | 99.3%
CC(C)C1CCC(C)C(C2(C#N)C(N)=NC(N)=C2C#N)C1=O (stereo not given) | 92.3% | 100% | 98.8% | 104% | 105% | 88.9% | 89.4% | 105% | 106% | 100%
Cc1c(NC(=O)OC[C@@H]2COCCN2)cn2ncnc(Nc3ccc4c(cnn4Cc4cccc(F)c4)c3)c12 | -12.9% (active) | -1.69% (active) | -1.86% (active) | -25% (active) | 4.49% (active) | -12.7% (active) | -30.4% (active) | -9.38% (active) | 0.0698% (active) | -45.4% (active)
N#Cc1c(-c2ccc(C(F)(F)F)cc2)cc(NCC2CCS(=O)(=O)CC2)n2c1nc1ccccc12 | 88.8% | 93.7% | 100% | 86.4% | 96.8% | 80.9% | 64.5% | 77% | 84.6% | 96.6%
O=C(O)c1ccc2c(c1)nc(Nc1cccc(Cl)c1)c1ccncc12 | 2.72% (active) | 3.78% (active) | -25.5% (active) | -1.83% (active) | 14.7% | -20.3% (active) | -35.7% (active) | 27.8% | 17.5% | -16.8% (active)
CNS(=O)(=O)Nc1nccc(Cc2c(C)c3ccc(Oc4ncccn4)cc3oc2=O)c1F | 24.1% | 58% | 33.3% | 42.8% | 61.3% | -4.71% (active) | 52% | 38.3% | 68% | 8.97% (active)
CC(=O)Nc1cccc(-n2c(=O)n(C3CC3)c(=O)c3c(Nc4ccc(I)cc4F)n(C)c(=O)c(C)c32)c1 | 17.1% | 49.5% | 10.9% | 19.5% | 56.1% | -27% (active) | 34.6% | 28.4% | 56.2% | -12.9% (active)
Cc1cc2c(-c3nc4ccccn4c3NC34CC5CC(CC(C5)C3)C4)c(O)c(O)cc2c(O)c1-c1c(C)cc2c(-c3nc4ccccn4c3NC34CC5CC(CC(C5)C3)C4)c(O)c(O)cc2c1O | -1.87% (active) | 12.7% | 30.2% | 1.34% (active) | 5.53% (active) | -9.41% (active) | -5.03% (active) | 2.96% (active) | -12% (active) | 6.77% (active)
CN1CCN(c2nc(NCCNc3ccnc4cc(Cl)ccc34)c3ccccc3n2)CC1 | 44.9% | 62% | 21.3% | 13.7% | 11.6% | 53% | -20.2% (active) | 1.62% (active) | -33.3% (active) | -62.6% (active)
Ic1ccccc1-c1ccccc1 | 102% | 106% | 114% | 100% | 100% | 87.3% | 94.9% | 87.9% | 108% | 96.4%
C=CC(=O)N1CCC(Oc2cc3c(Nc4ccc(Cl)c(Cl)c4F)ncnc3cc2OC)CC1 | 23.2% | 34.9% | 12.2% | 18.4% | 39.3% | -29.7% (active) | -49.3% (active) | 15.7% | 23.2% | 15%
C1=C\COCc2cc(ccc2OCCN2CCCC2)Nc2nccc(n2)-c2cccc(c2)COC/1 | -17.3% (active) | -64.9% (active) | -8.53% (active) | -18.1% (active) | -34.5% (active) | -0.764% (active) | -58.1% (active) | -17.3% (active) | 1.51% (active) | -82% (active)
Nc1c(Cl)cccc1[N+](=O)[O-] | 106% | 101% | 110% | 98.8% | 104% | 96.6% | 118% | 101% | 109% | 114%
COC(=O)[C@@H](C)CNS(=O)(=O)N(c1cc(C(F)(F)F)cc(C(F)(F)F)c1)C1CCN(Cc2ccc(F)cc2)CC1 | 66.8% | 70.1% | 79% | 79% | 62.3% | 47.8% | 56.1% | 54% | 59.7% | -43.2% (active)
NC1(C(=O)N[C@@H](CCO)c2ccc(Cl)cc2)CCN(c2ncnc3[nH]ccc23)CC1 | 53% | 17.3% | 55% | 33.9% | 24.6% | -13.2% (active) | 44.2% | 56.6% | 1.31% (active) | 32.1%
CC(C)(C)OC(=O)N1CCC(O)[C@@H](O[Si](c2ccccc2)(c2ccccc2)C(C)(C)C)[C@H]1/C=C/c1ccccc1 (stereo not given in full) | 34.4% | 47.9% | 83.5% | 67.4% | 36.1% | 36% | 30.1% | 41.9% | 52.2% | 49%
COc1c(C(NC(=O)c2ccccc2)c2sccc2C)cc(Cl)c2cccnc12 (stereo not given) | 100% | 89.1% | 99.8% | 88.2% | 106% | 104% | 72.4% | 75.7% | 98.9% | 121%
O=C(c1ccccc1)C(c1ccccc1)N1CCOCC1 (stereo not given) | 96.9% | 94.8% | 105% | 94.7% | 103% | 103% | 90.4% | 90.2% | 104% | 109%
